PAFAH1B3 FP inh = PAFAH1B3 enzyme inhibitors, primary screen, biochemical, fluorescence polarization, human. 340,000 compounds, 0.28% hits. AID 492972, 2010. inhibition, % at 3.39 µM. recombinant PAFAH1B3, FP-rhodamine probe. Platelet-activating factor acetylhydrolase IB subunit alpha1 (Homo sapiens), Q15102;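 active = inhibition above the screen-wide average of all tested compounds plus 3 SD, cut at about 25% in these data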;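 also: 0% = enzyme with DMSO only and 100% = wells lacking PAFAH1B3 protein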
Target sequence (Q15102 whole entry, looked up): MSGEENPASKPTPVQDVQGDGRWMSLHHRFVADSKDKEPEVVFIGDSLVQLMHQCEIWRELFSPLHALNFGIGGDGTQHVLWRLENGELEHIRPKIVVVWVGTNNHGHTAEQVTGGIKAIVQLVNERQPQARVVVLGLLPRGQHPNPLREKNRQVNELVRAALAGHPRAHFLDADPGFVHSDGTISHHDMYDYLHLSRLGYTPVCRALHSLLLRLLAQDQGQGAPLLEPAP
pPAFAH inh = pPAFAH enzyme inhibitors, primary screen, biochemical, fluorescence polarization, human. Platelet-activating factor acetylhydrolase (Homo sapiens), Q13093. recombinant pPAFAH, FP-rhodamine probe fluorescence polarization. inhibition, % at 3.39 µM. 330,000 compounds, 1.5% hits. AID 463082, 2010;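 active = inhibition above the mean inhibition across the screen plus 3 SD, cut at about 25% in these data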;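 also: inhibitors block binding of the rhodamine activity-based probe so polarization drops; 0% = enzyme with DMSO and 100% = wells lacking pPAFAH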
PAFAH2 FP inh = PAFAH2 enzyme inhibitors, primary screen, biochemical, fluorescence polarization, human | Platelet-activating factor acetylhydrolase 2, cytoplasmic (Homo sapiens), Q99487 | recombinant PAFAH2, FP-rhodamine activity probe | inhibition, % at 3.39 µM | 340,000 compounds, 0.99% hits;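 active = inhibition above the mean over all tested compounds plus 3 SD, cut at about 30% in these data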;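 also: inhibitors block probe labeling of enzyme so polarization drops; 0% = enzyme with DMSO and 100% = wells lacking PAFAH2 protein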
Fam108B counter = mouse Fam108B serine hydrolase inhibitors, primary screen, counter-screen for RBBP9 inhibitor project, biochemical, fluorescence polarization. recombinant Fam108B, FP-Rh probe fluorescence polarization. inhibition, % at 9.51 µM. 300,000 compounds, 0.33% hits. AID 1947, 2009;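 active = inhibition above the screen mean inhibition plus 3 SD, computed separately per campaign, cut at about 18% in these data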;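 also: inhibitors lower polarization as less probe binds the enzyme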
PME-1 inh = PME-1 inhibitors via competitive probe labeling, primary screen, biochemical, fluorescence polarization, FP-Rh probe, HTS. recombinant PME-1. 320,000 compounds, 0.53% hits. inhibition, % at 5.9 µM. AID 2130, 2009. Protein phosphatase methylesterase 1 (Homo sapiens), Q9Y570;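 active = inhibition above the campaign mean of all compounds plus 3 SD, cut at about 26% in these data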;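 also: competitive labeling of PME-1 active site by serine hydrolase directed probe; 0% = PME-1 with DMSO and 100% = wells lacking PME-1 enzyme; inhibitors block probe labeling so polarization falls and inhibition rises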
PAFAH1B2 inh = PAFAH1B2 enzyme inhibitors, primary screen, biochemical, fluorescence polarization, human. Platelet-activating factor acetylhydrolase IB subunit alpha2 (Homo sapiens), P68402. recombinant PAFAH1B2, FP-rhodamine activity probe. AID 492953, 2010. inhibition, % at 3.39 µM. 340,000 compounds, 1.2% hits;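 active = inhibition above the mean of all tested compounds plus 3 SD, cut at about 24% in these data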;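 also: 0% = enzyme with DMSO and 100% = wells lacking PAFAH1B2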
Target sequence (P68402 whole entry, looked up): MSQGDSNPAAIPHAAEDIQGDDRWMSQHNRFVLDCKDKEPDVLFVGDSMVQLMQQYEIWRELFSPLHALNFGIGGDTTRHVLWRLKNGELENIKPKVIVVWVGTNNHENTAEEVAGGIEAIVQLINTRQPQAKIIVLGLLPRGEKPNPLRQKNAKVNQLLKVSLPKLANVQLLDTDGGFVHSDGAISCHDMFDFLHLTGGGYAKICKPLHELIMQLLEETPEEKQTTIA
PAFAH2 confirm = PAFAH2 enzyme inhibitors, confirmation, biochemical, fluorescence polarization, human | shares compounds with PAFAH2 FP inh | recombinant PAFAH2, FP-rhodamine activity probe | inhibition, % at 3.39 µM | 2,300 compounds, 65% hits | AID 493030, 2011;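 active = mean inhibition over three repeats above a set limit taken from the earlier primary screen, cut at about 30% in these data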;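 also: inhibitor blocks binding of rhodamine activity probe so polarization falls; 0% = enzyme with DMSO and 100% = wells lacking PAFAH2 protein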
An asterisk follows results filed as active; x = no result given. Shown are actives, neighbours in structure and some others; about 2.9% of the full set was active somewhere.

SMILES	PAFAH1B3 FP inh	pPAFAH inh	PAFAH2 FP inh	Fam108B counter	PME-1 inh	PAFAH1B2 inh	PAFAH2 confirm
CC(C)(CC(=O)O)CC(=O)NCc1c(Cl)cccc1Oc1ccccc1	3	3	0	0	0	7	x
CN(C)c1ccc(NC(=O)CCN2CCN(c3ccccn3)CC2)cc1	-1	-2	3	-1	-5	-4	x
CCOC(=O)c1cc(C(=O)OCC)c(=O)[nH]c1C	8	2	-2	-1	0	0	x
C=CC[C@]12C[C@@H](OC)C(=O)C=C1O[C@@H](c1ccc(OC)c(OC)c1)[C@H]2C	5	0	2	1	-2	6	x
O=C(Nc1ccc(Cl)c(S(=O)(=O)N2CCOCC2)c1)[C@@H]1CCCN1C(=O)c1cccs1	7	-1	6	x	-10	-4	x
Nc1cc(C(F)(F)F)ccc1NCCc1ccccn1	5	7	64*	4	10	6	52*
CNS(=O)(=O)c1cccc(C(=O)OCC(=O)NC2CCCC(C)C2C)c1 (stereo unspecified)	1	4	63*	x	x	16	49*
CC(=O)c1c(C)[nH]c(C(=O)OCC(=O)Nc2ccc(Cl)c(S(=O)(=O)N(C)C)c2)c1C	0	-2	71*	-2	-13	-3	61*
O=[N+]([O-])c1ccc(N=NNc2ccccc2)cc1	11	6	15	14	5	3	x
COc1ccc(/C=C/C(=O)OCC(=O)NC(=O)NC(C)(C)C)cc1	2	1	38*	-1	-1	8	20
CC(=O)c1cccc(NS(=O)(=O)c2ccc(-c3cnc(C4CC4)o3)cc2)c1	10	-1	4	-1	1	4	x
CCCCOC(=O)n1c(=O)oc2ccc(S(=O)(=O)N3CCCCC3)cc21	8	12	66*	2	-11	8	61*
CN(CC(=O)Nc1ccc(OC(F)(F)F)cc1)C(=O)Cn1c(=O)cnc2ccccc21	1	2	-2	x	6	3	x
COc1ccc(NC(=O)CN(C)C(=O)c2cccc(S(=O)(=O)N3CC4(C)CC3CC(C)(C)C4)c2)cc1 (stereo unspecified)	0	4	-3	-1	-2	5	x
Cc1ccc(Nc2ccccc2)cc1	18	6	-4	0	3	7	x
COc1ccc(O)c(C(=O)c2cnn(C(=O)c3cc(C)oc3C)c2)c1	3	2	41*	2	-6	5	21
O=C(N/N=C/c1ccc(O)c(Br)c1)c1cc2c(ccc3ccccc32)o1	-4	x	-6	x	x	-2	x
O=C1c2cccc3cccc(c23)C(=O)N1OS(=O)(=O)c1ccc(Cl)cc1	10	5	33*	0	-1	3	34*
Cn1nc(-c2ccc3c(c2)OCCO3)c2ccccc2c1=O	-2	6	3	1	0	-1	x
Cc1ccc(NS(=O)(=O)c2cc(C(=O)O)ccc2Cl)c(C)c1	2	6	54*	-4	2	18	3
O=C(COC(=O)/C=C/c1ccc(C(F)(F)F)cc1)NCC1CCCCC1	2	3	30*	-1	0	3	22
CC(C)Cn1c(N)c(C(=O)CSc2n[nH]c(N)n2)c(=O)n(C)c1=O	1	0	8	x	1	1	x
O=C(COC(=O)c1ccc(Cl)cc1)NCC1CCCCC1	9	11	59*	x	x	8	60*
